# The list is not random: actives were taken first. Their share in the collection is about 3.8%.
# TGFb inhibitor – TGF-b pathway inhibition; Potency, µM (highest dose often 46.1 µM), for the others: top-dose activity, negative = inhibition, actives largely listed as inhibitors; 1.2% of 410,000 active; AID 588855; HepG2 CAGA-GFP TGF-b/SMAD3 reporter, GFP fluorescence, 18 h; TGF-beta stimulated, 500 pg/mL final; note: % is set by controls: 0 for no effect and ±100 for the full control effect; nearly all actives have a fitted effect of over 65% in size
#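 Cell-based qHTS in HEPG2 carrying a CAGA-GFP Smad reporter; compounds added before 500 pg/mL final TGF-beta, 18 h incubation at 37 degrees C, GFP fluorescence quantified per cell by imaging cytometry.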
# S2 tox – reduces viability in counter-screen for ATXN expression inhibitors | 0.49% of 400,000 active | Potency, µM (series often up to 56.7 µM), hits mostly cytotoxic | S2 cells (HEK-293 line with an ATXN2-luciferase reporter) viability, CellTiter-Fluor protease fluorescence, 24 h; note: nearly all actives have a fitted effect of over 40% in size
# HepG2 viability – kills HepG2 cells in TGF-b inhibitor counter-screen; HepG2 CAGA-GFP viability, ATP luminescence, 18 h; Potency, µM (highest dose often 46.1 µM), inactives show at the highest dose activity change, negative = cytotoxicity, usual class: cytotoxic; 0.76% of 410,000 active
#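 CellTiter-Glo luminescence gave cytotoxicity after 18 hours at 37 degrees C. The cells were HepG2 CAGA-GFP in 1% FBS DMEM, stimulated with 500 pg/mL TGF-beta after compound addition. %Activity was normalised to no-cell wells (complete cell-killing) and DMSO (no toxicity), and curves were fitted and classified.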
# A549 viability – counter-screen for Nrf2 inhibitors: cytotoxicity in A549 cells; A549 ARE-Fluc cells, CellTiter-Fluor viability, 18-24 h; Potency, µM (titrated, usually from 46 µM), inactives show at the highest dose activity change, negative = cytotoxicity, actives largely listed as inhibitors; 0.16% of 390,000 active; note: % is set by controls: 0 for no effect and ±100 for the full control effect
#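 A549 ARE-Fluc cells in 5% FBS OPTI-MEM, 5000 cells/well, rested 2 h then exposed to compounds in concentration-response for 18-24 h at 37 °C. Viability by CellTiter-Fluor fluorescence (Ex 405/Em 525) after 30 min; luciferase luminescence (BugLite, 15 min, RT) read afterwards.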
# Nrf2 inh – Nrf2 pathway inhibition; A549 ARE-Fluc reporter, luciferase luminescence, 18-24 h; Potency, µM (titrated, usually from 46 µM), without a hit: at the highest dose activity change, negative = inhibition, usual class: inhibitors; 2.1% of 360,000 active; note: % is set by controls: 0 for no effect and ±100 for the full control effect; nearly all actives have a fitted effect of over 60% in size
#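 Two sequential reads on A549 ARE_Fluc cells exposed to compound for 18-24 h: a CellTiter-Fluor fluorescence read for viability, then a luciferase luminescence read for Nrf2/ARE activity.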
# ATXN2 expr inh – ATXN2 expression inhibition; 0.72% of 360,000 active; Potency, µM (highest dose often 57 µM), for inactives: at the top dose activity change, negative = inhibition, most hits filed as inhibitors; HEK-293 ATXN2-luciferase reporter, luminescence, 24 h; AID 1745845; note: % is set by controls: 0 for no effect and ±100 for the full control effect; nearly all actives have a fitted effect of over 55% in size
#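 ATXN2-luciferase reporter cells (luciferase flanked by upstream and downstream ATXN2 gene portions) were treated 24 h at 37 °C with compounds at up to 57 uM. SteadyGlo luminescence gave expression; GF-AFC fluorescence gave viability.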
# Starred values were filed as active, the others as inactive; i = inactive; ? = inconclusive; · = not tested or not shown; [ ] = dose if it differs, or a comment. Calls come from the whole dose curve; as a rule, active = well fitted curve in the direction sought with a large enough effect; inconclusive = small, poorly fitted or top-dose-only effect, or another doubt; inactive = no such curve, though single readings can be large; an effect the other way counts as inactive or inconclusive. Potency is the fitted concentration of half-maximal effect.
SMILES,TGFb inhibitor,S2 tox,HepG2 viability,A549 viability,Nrf2 inh,ATXN2 expr inh
O=C(Nc1ccc(F)cc1)Nc1nnc(SCC(=O)N2CCCCC2)s1,3.3%,·,3.9%,-2.1%,·,·
Cc1cccc(-c2nc3scc(CCNS(=O)(=O)c4ccc(F)c(C(F)(F)F)c4)n3n2)c1,?,·,-32.1%,-1.5%,·,·
CCc1nnc(NC(=O)c2ccc(S(=O)(=O)N3CCc4ccccc4C3)cc2)s1,0.9%,i,8.3%,0.7%,?,2.4%
COc1cc(CNCCO)cc(Cl)c1OCc1ccc(Cl)cc1Cl,22.4µM*,35.5µM*,-190.0%,4.1%,2.3%,15.8µM*
CC(=O)Nc1sc(N/N=C/c2ccccc2)nc1-c1ccc(C)cc1,-0.7%,i,-10.2%,-3.6%,12.2%,13.5%
CCOC(=O)Cn1cc(/C=N/N2C(=O)C3C4C=CC(C4)C3C2=O)c2ccccc21 (stereo unspecified),6.31µM*,i,-36.6%,1.3%,-5.1%,-9.3%
O=C(Nc1cnn(C23CC4CC(CC(C4)C2)C3)c1)c1cnn2c(C(F)(F)F)cc(-c3ccco3)nc12,-2.3%,?,0.1%,0.5%,-11.2%,22.4µM*
Cc1ccc(C)c(NC(=O)COC(=O)c2cccc3c2C(=O)c2ccccc2C3=O)c1,?,i,-21.1%,-1.6%,13µM*,-2.3%
O=C(NCC1CCOCC1)c1cc(COc2cccc(C(F)(F)F)c2)on1,5.5%,i,1.2%,-1.0%,23.1µM*,?
Cc1ccccc1NC(=O)CSc1nc2cc3c(cc2cc1C)CCC3,0.4%,i,-0.3%,?,-22.5%,-19.6%
Cc1ccc2[nH]c(C(=O)N3CCN(C(c4ccccc4)c4ccccc4)CC3)cc2c1,10.3%,i,-1.9%,-10.1%,-26.2%,-11.4%
CC(=O)c1ccc(NC(=O)c2nn(C)c3c2COc2ccccc2-3)cc1,0.3%,·,3.1%,-4.1%,?,·
O=C(c1ccc2c(c1)OCCO2)N1CCN(c2ccc(C(F)(F)F)cn2)CC1,-16.6%,?,-8.1%,·,·,·
CCOc1cc(-c2ccc(OC(=O)c3ccccc3F)cc2)cc(=O)c2c(C)oc(C)c12,-1.4%,·,-6.8%,1.4%,-18.9%,·
COc1ccc(-n2nnnc2SCC(=O)N2CCCC2=O)cc1,6.9%,i,2.3%,2.0%,5.3%,-5.9%
NC(=S)NN=C1c2ccccc2-c2ccccc21,6.31µM*,1.41µM*,-110.8%,3.5%,?,·
O=C(NCCN1CCC(n2c(=O)[nH]c3ccccc32)CC1)c1ccc(Cl)c(Cl)c1,·,?,·,·,·,17.8µM*
O=S1(=O)c2ccccc2N(Cc2ccccc2F)c2ccccc21,4.0%,i,0.7%,23.8%,?,-8.0%
CC(=O)c1cccc([N+](=O)[O-])c1,3.0%,i,-7.8%,-19.3%,-17.7%,3.1%
CCc1cccc(CC)c1NC(=O)CSc1nc2ccc(N3C(=O)C4C(C3=O)[C@H]3C=C[C@@H]4C3)cc2s1 (stereo partly specified),-1.0%,i,-18.4%,-10.2%,13µM*,-19.0%
CCCCCCC(O)(c1ccccc1)C(CN1CCOCC1)c1ccccc1 (stereo unspecified),15.8µM*,i,-57.3%,-15.6%,-3.5%,4.8%
CCCCn1c(N)c(N(CC(C)C)C(=O)CSCc2ccc(Cl)c(Cl)c2)c(=O)[nH]c1=O,-29.2%,i,-11.7%,-11.8%,?,-11.1%
CCCN(CCC)C(=O)c1c[nH]c2ccc(S(=O)(=O)N(C)c3ccc(Cl)cc3)cc2c1=O,-14.5%,·,5.7%,0.0%,·,·
CN1C[C@@H]2[C@@H]3C(=O)N(Cc4ccccc4)C(=O)[C@@H]3[C@](C)(C1=O)N2C(=O)c1ccc(Br)cc1,?,?,-0.9%,-3.1%,9.6%,11.9%
CCN1C[C@@H]2[C@@H]3C(=O)N(C)C(=O)[C@@H]3[C@](CC)(C(=O)OC)N2C1=NCc1ccccc1,2.9%,i,0.8%,-6.0%,9.3%,9.9%
SMILES,TGFb inhibitor,S2 tox,HepG2 viability,A549 viability,Nrf2 inh,ATXN2 expr inh
Cc1ccc2nc(C3CCCCC3)c(Cc3ccccc3)n2c1,?,12.6µM*,-63.2%,·,·,?
Cc1c(CCC(=O)O)c(=O)oc2cc(OCc3cccc(F)c3)ccc12,41.0%,i,-4.1%,0.6%,-0.1%,5.5%
CC(/C=N/Nc1ncc(C)c(=O)[nH]1)=C\c1ccccc1,-0.7%,i,7.1%,-1.1%,10.2%,?
O=C(Nc1cc(C(F)(F)F)ccc1Cl)[C@H](O)CCc1ccccc1,·,·,·,?,25.9µM*,·
CC(=O)Nc1cccc(-c2ccnc3c2CC(C(=O)NCc2ccc(F)c(F)c2)O3)c1 (stereo unspecified),-9.1%,i,-3.5%,·,·,-6.5%
CCC(=O)c1cn(CC(=O)Nc2c(C)cccc2C)c2ccccc12,-5.0%,i,2.0%,-0.1%,5.0%,6.0%
CC(C)Oc1ccc(F)cc1-c1cc(C(=O)N2CCc3ccccc3C2)[nH]n1,14.1µM*,?,-33.0%,·,·,?
O=C(c1ccc(Cl)c(Cl)c1)N1CCC(=O)N(C(COCc2cccc(C(F)(F)F)c2)Cc2ccccc2)CC1 (stereo unspecified),?,?,-27.2%,?,20.6µM*,?
Cc1nc(NS(=O)(=O)c2ccccc2)sc1C(=O)NNS(=O)(=O)c1ccccc1,6.9%,i,4.4%,-0.2%,-1.2%,28.3%
O=C(Nc1ccn(Cc2c(F)c(F)c(F)c(F)c2F)n1)c1cccc(Cn2cc([N+](=O)[O-])cn2)c1,2.6%,i,-7.8%,-19.4%,18.4µM*,?
CCOc1ccccc1NC(=O)c1c(NCc2sccc2C)sc2c1CCCCC2,?,?,-34.6%,-3.0%,·,?
COc1ccc(CC(N)c2csc(Nc3cc(NCc4ccco4)ncn3)n2)cc1 (stereo unspecified),?,?,11.2µM*,·,·,?
O=C(Nc1ccccc1F)c1nc(S(=O)(=O)Cc2ccccc2F)ncc1Cl,4.47µM*,17.8µM*,8.91µM*,?,?,?
CCOc1ccc(NC(=O)CN(C)C(=O)Cn2cnc3c2c(=O)n(C)c(=O)n3C)cc1OCC,-7.2%,i,-22.8%,-3.0%,0.2%,-2.1%
CCCCc1c(C)c(C#N)c2[nH]c3ccccc3n2c1=O,3.16µM*,i,-51.8%,?,18.4µM*,?
Cc1ccc(CN(CC(O)COc2cccc3[nH]cc(C)c23)C(C)(C)C)cc1 (stereo unspecified),?,?,12.6µM*,1.2%,7.1%,·
O=C(Nc1cccc(Oc2ccc(C(=O)O)c(C(=O)O)c2)c1)c1ccc(-c2ccccc2)cc1,-2.0%,i,-11.3%,3.6%,16.4µM*,-30.5%
COc1ccccc1/C=C/C(=O)Oc1cccc2cccnc12,7.94µM*,?,10µM*,3.3%,2.9%,·
N#C/C(=C\c1ccc(Sc2ccc(Cl)cc2)o1)c1nc2ccccc2[nH]1,4.6%,i,-31.3%,-19.2%,?,1.6%
O=C(CSc1nncn2c1cc1sccc12)Nc1ccccc1C(F)(F)F,-1.8%,·,-6.8%,12.7%,20.6µM*,·

# From PubChem BioAssay
